Data from the supplement of paper PMC10849652.
The full data set covers some 8,800 targets. This sample favours those with a hit. About 0.5% of all pairs of compound and target were hits. Values without a mark were called inactive.

Key:
Assay in all cases: log2 fold change, soluble protein after heating vs DMSO (PISA); higher = thermal stabilisation; K562 lysate, 10 uM; active = over 0.2 and 3.5 SD of the protein, either way, in both replicates (recomputed)
alvocidib = compound: CN1CC[C@H](c2c(O)cc(O)c3c(=O)cc(-c4ccccc4Cl)oc23)[C@H](O)C1 [alvocidib]
Summary of the method: (§1)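 Log-two fold change in thermal stability relative to solvent controls is reported from duplicates. For each sample, crude K562 extract from dounce-homogenised pellets in PBS pH 7.4 with 1 mM MgCl2, at 1 mg/mL protein, was treated with 10 μM compound for 30 min. Aliquots heated for 3 min across 48°C-58°C were pooled, brought to 0.5% NP-40 at 4°C and cleared at 21,000xg for 90 min. The supernatant was quantified by TMTpro 16plex LC-MS/MS with channel sums equalised.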

Tubastatin A = compound: CN1CCc2c(c3ccccc3n2Cc2ccc(C(=O)NO)cc2)C1 [Tubastatin A]
Summary of the method: as §1

[1] = compound: CNC(=O)C1=CC=CC=C1NC2=NC(=NC=C2Cl)NC3=C(C=C(C=C3)N4CCOCC4)OC
Summary of the method: as §1

defactinib = compound: CNC(=O)c1ccc(Nc2ncc(C(F)(F)F)c(NCc3nccnc3N(C)S(C)(=O)=O)n2)cc1 [defactinib]
Summary of the method: as §1

[2] = compound: CNc1nc(-c2ccc3c(N)n[nH]c3c2)cc(N2C[C@@H](C(=O)NC3CCCCC3)CC[C@H]2C)n1
Summary of the method: as §1

encorafenib = compound: COC(=O)N[C@@H](C)CNc1nccc(-c2cn(C(C)C)nc2-c2cc(Cl)cc(NS(C)(=O)=O)c2F)n1 [encorafenib]
Summary of the method: as §1

[3] = compound: COC(=O)[C@H](CCSC)NC(=O)C1=C(C=C(C=C1)NC[C@H](CS)N)C2=CC=CC=C2
Summary of the method: as §1

alisertib = compound: COc1cc(Nc2ncc3c(n2)-c2ccc(Cl)cc2C(c2c(F)cccc2OC)=NC3)ccc1C(=O)O [alisertib]
Summary of the method: as §1

[4] = compound: COc1cc2nc(-c3cc(F)ccc3O)nc(N[C@@H]3CNC[C@H]3C(C)(C)O)c2cc1OC
Summary of the method: as §1

gefitinib = compound: COc1cc2ncnc(Nc3ccc(F)c(Cl)c3)c2cc1OCCCN1CCOCC1 [gefitinib]
Summary of the method: as §1

lapatinib = compound: CS(=O)(=O)CCNCc1ccc(-c2ccc3ncnc(Nc4ccc(OCc5cccc(F)c5)c(Cl)c4)c3c2)o1 [lapatinib]
Summary of the method: as §1

pictilisib = compound: CS(=O)(=O)N1CCN(Cc2cc3nc(-c4cccc5[nH]ncc45)nc(N4CCOCC4)c3s2)CC1 [pictilisib]
Summary of the method: as §1

crizotinib = compound: C[C@@H](Oc1cc(-c2cnn(C3CCNCC3)c2)cnc1N)c1c(Cl)ccc(F)c1Cl [crizotinib]
Summary of the method: as §1

[5] = compound: C[C@H](C1=CC=C(C=C1)C(=O)NC2=C3C=CNC3=NC=C2)N
Summary of the method: as §1

duvelisib = compound: C[C@H](Nc1ncnc2nc[nH]c12)c1cc2cccc(Cl)c2c(=O)n1-c1ccccc1 [duvelisib]
Summary of the method: as §1

gandotinib = compound: Cc1cc(Nc2cc(CN3CCOCC3)c3nc(C)c(Cc4ccc(Cl)cc4F)n3n2)n[nH]1 [gandotinib]
Summary of the method: as §1

tozasertib = compound: Cc1cc(Nc2cc(N3CCN(C)CC3)nc(Sc3ccc(NC(=O)C4CC4)cc3)n2)n[nH]1 [tozasertib]
Summary of the method: as §1

doramapimod = compound: Cc1ccc(-n2nc(C(C)(C)C)cc2NC(=O)Nc2ccc(OCCN3CCOCC3)c3ccccc23)cc1 [doramapimod]
Summary of the method: as §1

bafetinib = compound: Cc1ccc(NC(=O)c2ccc(CN3CC[C@H](N(C)C)C3)c(C(F)(F)F)c2)cc1Nc1nccc(-c2cncnc2)n1 [bafetinib]
Summary of the method: as §1

[6] = compound: Cc1cccc(CC(=O)N2CCc3c2ccc(-c2cn(C)c4ncnc(N)c24)c3F)n1
Summary of the method: as §1

Sequence of UniProt P42695 (P42695 whole entry, looked up): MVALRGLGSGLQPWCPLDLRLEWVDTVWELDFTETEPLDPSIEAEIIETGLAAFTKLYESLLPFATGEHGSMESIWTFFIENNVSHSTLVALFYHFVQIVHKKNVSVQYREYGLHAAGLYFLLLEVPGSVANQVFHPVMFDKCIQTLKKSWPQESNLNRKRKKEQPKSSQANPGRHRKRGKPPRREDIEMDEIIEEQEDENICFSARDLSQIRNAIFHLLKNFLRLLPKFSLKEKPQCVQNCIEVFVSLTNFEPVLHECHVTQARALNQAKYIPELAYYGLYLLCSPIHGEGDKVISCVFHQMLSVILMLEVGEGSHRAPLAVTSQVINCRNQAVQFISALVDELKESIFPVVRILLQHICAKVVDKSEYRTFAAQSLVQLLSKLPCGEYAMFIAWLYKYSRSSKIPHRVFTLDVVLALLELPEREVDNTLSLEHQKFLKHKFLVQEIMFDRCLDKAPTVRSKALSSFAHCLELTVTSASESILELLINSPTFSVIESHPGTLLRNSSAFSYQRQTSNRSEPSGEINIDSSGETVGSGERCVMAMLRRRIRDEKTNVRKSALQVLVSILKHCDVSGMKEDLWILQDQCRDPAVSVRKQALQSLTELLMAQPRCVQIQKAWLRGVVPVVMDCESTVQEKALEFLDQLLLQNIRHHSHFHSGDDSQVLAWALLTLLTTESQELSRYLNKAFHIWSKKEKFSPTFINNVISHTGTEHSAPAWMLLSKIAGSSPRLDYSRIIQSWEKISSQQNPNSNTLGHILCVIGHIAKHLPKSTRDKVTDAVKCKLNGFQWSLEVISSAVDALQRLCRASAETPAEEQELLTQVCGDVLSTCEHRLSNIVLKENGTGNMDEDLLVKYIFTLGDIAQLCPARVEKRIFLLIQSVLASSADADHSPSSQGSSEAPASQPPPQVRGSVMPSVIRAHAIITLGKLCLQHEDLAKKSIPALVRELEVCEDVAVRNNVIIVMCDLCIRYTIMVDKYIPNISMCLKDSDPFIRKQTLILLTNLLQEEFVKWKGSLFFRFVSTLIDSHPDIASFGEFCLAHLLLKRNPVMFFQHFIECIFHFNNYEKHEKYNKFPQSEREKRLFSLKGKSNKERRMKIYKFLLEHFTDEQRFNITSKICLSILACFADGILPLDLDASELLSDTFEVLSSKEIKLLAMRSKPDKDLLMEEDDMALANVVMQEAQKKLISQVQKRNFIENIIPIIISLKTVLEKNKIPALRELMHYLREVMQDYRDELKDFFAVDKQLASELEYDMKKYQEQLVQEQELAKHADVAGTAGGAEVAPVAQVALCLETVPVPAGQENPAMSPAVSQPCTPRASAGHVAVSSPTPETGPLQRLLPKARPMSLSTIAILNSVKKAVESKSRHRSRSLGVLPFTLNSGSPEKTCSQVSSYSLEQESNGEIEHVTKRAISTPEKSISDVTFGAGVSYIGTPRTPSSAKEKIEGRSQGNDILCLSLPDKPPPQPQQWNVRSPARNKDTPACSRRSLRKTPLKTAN
Sequence of UniProt Q6KC79 (Q6KC79 whole entry, looked up): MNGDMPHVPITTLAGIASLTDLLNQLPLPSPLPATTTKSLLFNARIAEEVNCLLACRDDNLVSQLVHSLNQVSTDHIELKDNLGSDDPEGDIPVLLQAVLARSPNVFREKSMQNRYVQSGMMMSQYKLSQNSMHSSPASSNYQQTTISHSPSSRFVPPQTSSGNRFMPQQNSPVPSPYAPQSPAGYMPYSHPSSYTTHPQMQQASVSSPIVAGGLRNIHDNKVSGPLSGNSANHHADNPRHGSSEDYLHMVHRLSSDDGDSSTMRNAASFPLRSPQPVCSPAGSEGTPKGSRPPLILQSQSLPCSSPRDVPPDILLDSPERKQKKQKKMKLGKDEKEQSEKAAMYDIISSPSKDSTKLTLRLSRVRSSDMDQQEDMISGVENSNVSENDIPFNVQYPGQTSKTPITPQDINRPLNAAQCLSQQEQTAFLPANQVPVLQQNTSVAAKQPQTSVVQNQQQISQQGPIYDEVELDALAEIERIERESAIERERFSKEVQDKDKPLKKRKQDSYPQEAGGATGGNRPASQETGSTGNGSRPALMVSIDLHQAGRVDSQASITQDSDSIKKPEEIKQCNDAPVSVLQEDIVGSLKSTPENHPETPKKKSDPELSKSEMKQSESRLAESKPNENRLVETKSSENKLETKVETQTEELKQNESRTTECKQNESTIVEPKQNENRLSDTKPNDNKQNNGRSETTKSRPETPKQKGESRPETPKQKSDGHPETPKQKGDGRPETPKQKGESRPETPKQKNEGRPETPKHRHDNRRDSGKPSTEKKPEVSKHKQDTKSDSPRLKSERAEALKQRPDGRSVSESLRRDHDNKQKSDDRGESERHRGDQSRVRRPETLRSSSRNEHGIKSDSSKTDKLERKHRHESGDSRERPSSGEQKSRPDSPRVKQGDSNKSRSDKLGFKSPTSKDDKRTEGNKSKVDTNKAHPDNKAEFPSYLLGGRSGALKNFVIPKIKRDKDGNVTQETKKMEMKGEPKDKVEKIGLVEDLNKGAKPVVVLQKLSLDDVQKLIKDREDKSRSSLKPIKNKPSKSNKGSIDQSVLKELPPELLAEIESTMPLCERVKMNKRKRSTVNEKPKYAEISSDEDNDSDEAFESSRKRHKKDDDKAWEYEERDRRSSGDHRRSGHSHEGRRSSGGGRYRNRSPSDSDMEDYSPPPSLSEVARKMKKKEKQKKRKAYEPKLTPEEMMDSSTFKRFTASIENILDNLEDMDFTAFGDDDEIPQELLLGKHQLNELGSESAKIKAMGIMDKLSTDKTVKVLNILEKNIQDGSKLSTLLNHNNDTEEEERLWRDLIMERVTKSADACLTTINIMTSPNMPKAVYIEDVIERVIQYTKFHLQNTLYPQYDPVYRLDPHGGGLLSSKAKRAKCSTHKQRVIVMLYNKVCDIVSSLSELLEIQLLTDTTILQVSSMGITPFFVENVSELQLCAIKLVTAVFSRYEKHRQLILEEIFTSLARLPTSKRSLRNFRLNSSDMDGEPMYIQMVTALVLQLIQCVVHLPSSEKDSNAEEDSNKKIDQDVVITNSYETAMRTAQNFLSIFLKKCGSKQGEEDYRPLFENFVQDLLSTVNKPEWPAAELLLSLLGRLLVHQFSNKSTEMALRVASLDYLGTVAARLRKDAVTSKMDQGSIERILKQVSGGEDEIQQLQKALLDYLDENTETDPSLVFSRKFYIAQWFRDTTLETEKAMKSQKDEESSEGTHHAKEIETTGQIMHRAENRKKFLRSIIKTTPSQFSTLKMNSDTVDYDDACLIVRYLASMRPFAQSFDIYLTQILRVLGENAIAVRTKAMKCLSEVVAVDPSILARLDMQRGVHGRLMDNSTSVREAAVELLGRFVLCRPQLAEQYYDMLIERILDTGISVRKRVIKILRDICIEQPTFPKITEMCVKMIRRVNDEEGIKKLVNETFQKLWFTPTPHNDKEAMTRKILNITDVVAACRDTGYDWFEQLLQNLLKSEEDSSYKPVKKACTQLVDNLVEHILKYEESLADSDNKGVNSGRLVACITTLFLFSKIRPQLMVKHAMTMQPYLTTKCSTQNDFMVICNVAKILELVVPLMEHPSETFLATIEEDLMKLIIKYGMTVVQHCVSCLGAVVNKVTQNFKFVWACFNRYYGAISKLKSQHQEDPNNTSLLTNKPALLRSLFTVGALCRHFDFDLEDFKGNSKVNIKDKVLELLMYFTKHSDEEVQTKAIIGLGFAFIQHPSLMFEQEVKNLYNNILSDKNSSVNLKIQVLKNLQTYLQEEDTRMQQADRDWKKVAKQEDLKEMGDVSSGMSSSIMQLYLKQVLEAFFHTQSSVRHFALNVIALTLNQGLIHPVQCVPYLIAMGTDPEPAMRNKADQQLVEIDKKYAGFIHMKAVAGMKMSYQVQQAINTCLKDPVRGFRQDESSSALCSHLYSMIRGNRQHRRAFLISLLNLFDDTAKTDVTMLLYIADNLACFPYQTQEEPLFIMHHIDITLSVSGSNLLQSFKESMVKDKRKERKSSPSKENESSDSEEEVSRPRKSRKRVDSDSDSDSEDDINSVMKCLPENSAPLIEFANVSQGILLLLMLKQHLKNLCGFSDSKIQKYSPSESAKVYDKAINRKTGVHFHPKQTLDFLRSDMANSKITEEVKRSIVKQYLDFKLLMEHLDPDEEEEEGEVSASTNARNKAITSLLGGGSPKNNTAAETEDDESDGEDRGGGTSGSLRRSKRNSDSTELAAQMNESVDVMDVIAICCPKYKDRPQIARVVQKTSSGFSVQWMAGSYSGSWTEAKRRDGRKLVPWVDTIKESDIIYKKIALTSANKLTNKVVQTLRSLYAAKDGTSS
Sequence of UniProt P00480 (P00480 whole entry, looked up): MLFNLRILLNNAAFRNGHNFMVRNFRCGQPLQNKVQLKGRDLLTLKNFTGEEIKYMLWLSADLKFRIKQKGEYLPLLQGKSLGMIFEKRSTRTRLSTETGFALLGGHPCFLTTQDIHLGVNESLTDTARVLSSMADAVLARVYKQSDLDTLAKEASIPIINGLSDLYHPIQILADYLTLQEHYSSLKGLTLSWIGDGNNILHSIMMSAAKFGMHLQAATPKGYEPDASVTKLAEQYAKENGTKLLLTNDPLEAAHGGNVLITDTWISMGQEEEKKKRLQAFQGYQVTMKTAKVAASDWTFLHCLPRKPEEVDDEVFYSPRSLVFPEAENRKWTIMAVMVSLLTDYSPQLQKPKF
Sequence of UniProt Q4G0N4 (Q4G0N4 whole entry, looked up): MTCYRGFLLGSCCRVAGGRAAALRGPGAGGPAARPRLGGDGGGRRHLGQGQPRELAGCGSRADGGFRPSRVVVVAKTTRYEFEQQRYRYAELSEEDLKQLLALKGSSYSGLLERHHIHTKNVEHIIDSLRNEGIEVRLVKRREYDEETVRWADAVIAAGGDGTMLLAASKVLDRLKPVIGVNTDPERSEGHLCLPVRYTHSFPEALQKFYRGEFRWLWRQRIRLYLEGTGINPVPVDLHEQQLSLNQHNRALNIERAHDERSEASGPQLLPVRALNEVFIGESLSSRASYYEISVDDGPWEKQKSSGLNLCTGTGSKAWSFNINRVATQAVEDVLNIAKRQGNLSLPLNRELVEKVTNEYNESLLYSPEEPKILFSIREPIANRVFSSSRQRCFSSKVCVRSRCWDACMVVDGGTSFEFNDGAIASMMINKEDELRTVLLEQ

Target	log2 fold change (alvocidib)	log2 fold change (Tubastatin A)	log2 fold change [1]	log2 fold change (defactinib)	log2 fold change [2]	log2 fold change (encorafenib)	log2 fold change [3]	log2 fold change (alisertib)	log2 fold change [4]	log2 fold change (gefitinib)	log2 fold change (lapatinib)	log2 fold change (pictilisib)	log2 fold change (crizotinib)	log2 fold change [5]	log2 fold change (duvelisib)	log2 fold change (gandotinib)	log2 fold change (tozasertib)	log2 fold change (doramapimod)	log2 fold change (bafetinib)	log2 fold change [6]
NCAPD3 (UniProt P42695)	-0.006	-0.224	0.017	0.017	0.013	0.037	-0.018	-0.017	0	-0.002	-0.015	-0.009	-0.065	-0.013	-0.004	-0.099	-0.013	0.02	-0.024	0.047
OGFOD2 (UniProt Q6N063)	0.029	0.033	0.059	0.015	-0.125	-0.054	0.223 (active)	0.009	-0.014	-0.065	0.034	-0.031	-0.017	-0.029	0.045	-0.016	0.019	-0.013	-0.09	0.032
NIPBL (UniProt Q6KC79)	-0.008	-0.183	-0.04	0.006	0	0.008	0.09	-0.066	0.035	0.027	-0.03	-0.081	-0.034	0.039	0	-0.094	-0.005	0.033	0.001	0.016
MTA3 (UniProt Q9BTC8)	-0.016	-0.013	0.019	0.044	-0.043	0.041	0.091	0.077	0.025	-0.059	0.006	0.026	-0.058	-0.022	0.001	-0.013	-0.008	0.002	-0.048	0.051
NEK7 (UniProt Q8TDX7)	-0.055	-0.113	0.552 (active)	0.007	-0.013	0	0.003	0.038	0.057	-0.049	-0.035	-0.018	-0.045	-0.062	-0.026	-0.031	-0.022	0.016	-0.026	0.15
OTC (UniProt P00480)	-1.18 (active)	0.148	-0.134	-0.188	-0.152	-0.047	-0.018	0.218	-0.023	0.184	-0.118	-0.026	-0.273	-4.33 (active)	0.159	-0.003	0.161	0.168	-0.412	0.377
MTA2 (UniProt O94776)	0.005	-0.049	-0.002	0.016	-0.01	0.009	0.134	0.012	-0.005	-0.02	-0.003	0.017	0	0.013	0	-0.033	-0.016	0.031	-0.009	0.021
NFAT5 isoform 5 (UniProt O94916)	-0.026	0.003	-0.027	0.007	0.077	0.043	-0.041	-0.072	-0.01	0.454 (active)	0.033	-0.002	0.053	-0.053	-0.041	0.045	-0.039	0.007	-0.041	0.008
NADK2 (UniProt Q4G0N4)	-0.025	0.106	-0.036	0	0.04	-0.052	0.3 (active)	-0.022	-0.004	-0.009	0.02	-0.028	-0.005	-0.04	0.03	0.004	0.012	-0.002	0.01	0.017
NSUN2 (UniProt Q08J23)	0.019	-0.097	-0.018	0.007	-0.024	-0.011	0.096	0.014	-0.007	-0.02	-0.009	-0.006	-0.024	0.072	-0.005	-0.05	-0.011	-0.009	-0.038	-0.007
MTHFD1, A0A384N5Y3	0.036	-0.076	-0.01	0.03	0.002	-0.016	0.145	-0.007	-0.012	-0.025	-0.008	-0.003	-0.064	0.04	0.015	-0.087	0.028	0.043	-0.041	-0.025
PBK (UniProt Q96KB5)	0.013	-0.041	-0.001	-0.004	-0.015	-0.011	0.099	-0.013	-0.003	-0.023	-0.024	-0.011	-0.005	0.013	-0.006	-0.066	-0.005	-0.021	-0.02	-0.01
NTMT1 (UniProt Q9BV86)	0.047	-0.175	0.018	0.065	0.023	-0.006	0.166	-0.007	-0.016	0.057	-0.008	-0.008	-0.009	0.079	-0.026	-0.113	-0.041	0.025	0.025	-0.045
NCAPG2 (UniProt Q86XI2)	-0.014	-0.217	-0.008	0.023	0.04	0.002	-0.018	0.004	-0.01	0.038	-0.062	-0.006	-0.048	-0.108	-0.052	-0.011	0.023	0.062	-0.074	0.143
NUMBL (UniProt Q9Y6R0)	-0.032	-0.103	-0.023	-0.218	0.023	0.189	-0.068	-0.064	0.044	0.09	0.01	0.111	0.066	0.018	0.162	0.176	0.036	0.247	0.041	0.036
MTFP1 (UniProt Q9UDX5)	-0.087	-0.006	0.053	0.145	0.007	-0.037	0.102	-0.032	0.003	-0.011	0.026	0.017	0.097	-0.364 (active)	-0.01	0.059	0.006	-0.043	0.01	0.067
